Experimental data: PubChem BioAssay AID488789 (Broad Institute, 2010)
Entries with a potency or affinity are not part of this list. Records with an inconclusive call do not appear. Calls of active or inactive are those of the source.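 How the source made its calls: active means samples whose fitted half-maximal inhibition concentration is no more than ten times the top valid dose tested; inconclusive means flat response between -70 and -30, or invalid curve fit; inactive means flat within 30 of zero, potency above limit, or signal rising.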

Target: Trypsin (Sus scrofa) (UniProt P00761)
Assay: porcine trypsin inhibitors, dose response, selectivity assay for Rce1 protease inhibitor project, biochemical, quenched peptide fluorescence, cherry-pick (AID 488789);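 further: more negative means stronger trypsin inhibition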
Conditions: quenched peptide cleavage fluorescence; series mostly up to 10 µM

Chain of Trypsin (Sus scrofa) (P00761 whole entry, looked up): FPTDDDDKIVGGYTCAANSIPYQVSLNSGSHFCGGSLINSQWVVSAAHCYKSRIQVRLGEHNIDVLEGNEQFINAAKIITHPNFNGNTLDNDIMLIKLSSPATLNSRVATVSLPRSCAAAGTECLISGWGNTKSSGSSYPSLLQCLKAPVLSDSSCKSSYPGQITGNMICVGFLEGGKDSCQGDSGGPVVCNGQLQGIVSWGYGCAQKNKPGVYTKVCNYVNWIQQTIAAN

Row | SMILES | outcome
1 | COc1cccc(-c2csc(N3CCN(C(=O)NC45CC6CC(CC(C6)C4)C5)CC3)n2)c1 | inactive
2 | CN(C(=O)COC(=O)c1cn(-c2ccccc2)nc1-c1ccccc1)C1CCS(=O)(=O)C1 (configuration not stated) | inactive
3 | COC(=O)C1CCCN1S(=O)(=O)c1ccc2ccccc2c1 (configuration not stated) | inactive
4 | NC(=O)CSC1=Nc2ccccc2C2=NC(c3ccccc3)C(=O)N12 (configuration not stated) | inactive
5 | COc1cc2ccccc2cc1C(=O)N(CCN(C)C)c1nc2ccc(C)cc2s1 | inactive
6 | CCOC(=O)c1cc2c(=O)[nH]ccc2nc1C | inactive
7 | C=C(C)CSc1nc2sc3c(c2c(=O)n1-c1ccc(OC)cc1)CCN(C)C3 | inactive
8 | O=C(Nc1ccc2c(c1)CCC2)c1ccccc1Br | inactive
9 | COc1cccc(-c2c(C(=O)N/N=C/c3sccc3C)nnn2-c2nonc2N)c1 | inactive
10 | Nc1nnnn1/N=C/c1ccccc1OCc1ccc(Cl)cc1Cl | inactive
11 | Nc1nc2c(ncn2COC(CO)CO)c(=O)[nH]1 | inactive
12 | COc1ccccc1-n1c(-c2ccccc2)c[nH]c1=S | inactive
13 | COc1ccc(OCC(=O)NS(=O)(=O)c2ccc(Cl)cc2)cc1 | inactive
14 | CCCCN(C)CCNC(=O)c1cc2c(-c3cccc(OC)c3)nn(C)c2s1 | inactive
15 | Cc1cccc(NC(=O)c2cc(S(=O)(=O)N3CCCCC3)c[nH]2)c1C | inactive
16 | CC1CCC/C(=C\Nc2ccccc2C(=O)O)C1=O (configuration not stated) | inactive
17 | Cc1cc2cc(C(=O)N3CCc4c([nH]c5ccccc45)C3c3ccccn3)ccc2o1 (configuration not stated) | inactive
18 | Cc1ccc(-c2nc(CN3CCCCC3)cc(CN3CCCCC3)c2O)cc1 | inactive
19 | O=S(=O)(CC(CN1CCOCC1)N1CCOCC1)c1ccccc1 (configuration not stated) | inactive

Row | SMILES | outcome
20 | CCCCOC(=O)Nc1nc(C)c(C(=O)OCC)s1 | inactive
21 | COCc1cc(C)n(CC(=O)NCc2ccccc2)c(=O)c1C#N | inactive
22 | C=C(C)C1(O)OC(=O)C=C1OC (configuration not stated) | inactive
23 | CCCOc1ccccc1C(=O)NCCCC(=O)O | inactive
24 | C/C(Cl)=C\Cn1c(O)c(N=NC(N)=S)c2cc(Br)ccc21 | inactive
25 | CC(C)C(NC(=O)c1ccco1)C(=O)NCC(c1ccco1)N1CCCCC1 (configuration not stated) | inactive
26 | COc1ccc(-c2cc(C(=O)N3CCN(c4ccccc4)CC3)c3ccccc3n2)cc1 | inactive
27 | COc1ccc(C(CNC(=O)COc2cc(C)c(Cl)c(C)c2)N2CCCCC2)cc1 (configuration not stated) | inactive
28 | COc1cccc(-c2nc(C#N)c(N3CCN(C(=O)c4ccco4)CC3)o2)c1 | inactive
29 | Nc1c(Cl)cc(C2=NCCn3nc4cc(C(F)(F)F)ccc4c32)cc1Cl | inactive
30 | CCOC(=O)C[n+]1ccc2c([nH]c3ccccc32)c1C | inactive
31 | CCOC(=O)[C@@H]1[C@H]2COc3ccc(Br)cc3[C@@H]2N2C(=O)N(c3cccc(Cl)c3)C(=O)[C@]12C | inactive
32 | CN(C)CCN(C(=O)c1ccc2ccccc2c1)c1nc2ccc(Br)cc2s1 | inactive
33 | Cc1ccc(-c2nc(Nc3ccc(N4CCOCC4)cc3)c3ccccc3n2)cc1 | inactive
34 | CC(Cc1cccs1)NC(=O)Nc1ccc([N+](=O)[O-])cc1 (configuration not stated) | inactive
35 | CC1(c2nnc(-c3cccc(Cl)c3)o2)CC(c2cccc(F)c2)=NO1 (configuration not stated) | inactive
36 | O=C(CCCn1c(=O)[nH]c2ccc(Br)cc2c1=O)NCc1ccc(Cl)cc1 | inactive
37 | Cc1ccc(-c2cc3cccc[n+]3cc2-c2ccc(C)cc2)cc1 | inactive
